# Results published in PubChem BioAssay AID1159580 (chemical genetic matrix, 2015).
# Several values for one entry are separate records, joined by “and”; a condition that tells them apart may be missing. Identical values can stand only once. The campaign covered roughly 5,500 compounds. About 2,000 (36%) were called active. Not shown: some 18% with an inconclusive outcome. No stated cut-off is given here; in the data, active means normalized growth mostly below about 0.91 (no sharp cut-off); inconclusive means no clear call, values can overlap the other calls; inactive means mostly above about 0.92. This is one part of the list. The source holds several records for some structures; these can differ, active in one and inactive in another.
# Test: chemical genetic growth profiling, strain panel (AID 1159580);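 further: tested at 20 µM; growth read once vehicle control cultures reached saturation at 30 °C; 1 = growth at the plate median or of vehicle wells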
# Details: growth OD
structure (smiles),measurement,setting,value
CC[N+](C)(C)c1cccc(O)c1,normalized growth,"S. cerevisiae deletion strains, locus YNL153C, strain GIM3, stronger effect = lower value",0.982 (inactive)
same,normalized growth,"S. cerevisiae deletion strains, locus YNL175C, strain NOP13, stronger effect = lower value",0.999 (inactive)
same,normalized growth,"S. cerevisiae deletion strains, locus YNL183C, strain NPR1, stronger effect = lower value",0.95 (inactive)
same,normalized growth,"S. cerevisiae deletion strains, locus YNL197C, strain WHI3, stronger effect = lower value",1 (inactive)
same,normalized growth,"S. cerevisiae deletion strains, locus YNL209W, strain ssb2, stronger effect = lower value",1.01 (inactive)
same,normalized growth,"S. cerevisiae deletion strains, locus YNL224C, strain SQS1, stronger effect = lower value",1.02 (inactive)
same,normalized growth,"S. cerevisiae deletion strains, locus YNL233W, strain BNI4, stronger effect = lower value",0.979 (inactive)
same,normalized growth,"S. cerevisiae deletion strains, locus YNL248C, strain rpa49, stronger effect = lower value",1.07 (inactive)
same,normalized growth,"S. cerevisiae deletion strains, locus YNL250W, strain rad50, stronger effect = lower value",0.982 (inactive)
same,normalized growth,"S. cerevisiae deletion strains, locus YNL271C, strain bni1, stronger effect = lower value",0.977 (inactive)
same,normalized growth,"S. cerevisiae deletion strains, locus YNL298W, strain CLA4, stronger effect = lower value",0.979 (inactive)
same,normalized growth,"S. cerevisiae deletion strains, locus YNL307C, strain MCK1, stronger effect = lower value",0.973 (inactive)
same,normalized growth,"S. cerevisiae deletion strains, locus YNL322C, strain KRE1 (second series), stronger effect = lower value",1.02 (inactive)
same,normalized growth,"S. cerevisiae deletion strains, locus YNL322C, strain KRE1, stronger effect = lower value",0.993 (inactive)
same,normalized growth,"S. cerevisiae deletion strains, locus YNR049C, strain mso1, stronger effect = lower value",1.01 (inactive)
same,normalized growth,"S. cerevisiae deletion strains, locus YNR052C, strain pop2, stronger effect = lower value",0.984 (inactive)
same,normalized growth,"S. cerevisiae deletion strains, locus YOL006C, strain TOP1, stronger effect = lower value",0.948 (inactive)
same,normalized growth,"S. cerevisiae deletion strains, locus YOL012C, strain htz1",0.664 (inactive)
same,normalized growth,"S. cerevisiae deletion strains, locus YOL147C, strain pex11, stronger effect = lower value",0.982 (inactive)
same,normalized growth,"S. cerevisiae deletion strains, locus YOR001W, strain rrp6, stronger effect = lower value",0.951 (inactive)
same,normalized growth,"S. cerevisiae deletion strains, locus YOR061W, strain CKA2, stronger effect = lower value",0.989 (inactive)
same,normalized growth,"S. cerevisiae deletion strains, locus YOR069W, strain VPS5, stronger effect = lower value",0.986 (inactive)
same,normalized growth,"S. cerevisiae deletion strains, locus YOR070C, strain gyp1, stronger effect = lower value",1 (inactive)
same,normalized growth,"S. cerevisiae deletion strains, locus YOR080W, strain dia2, stronger effect = lower value",1 (inactive)
same,normalized growth,"S. cerevisiae deletion strains, locus YOR083W, strain WHI5 (second series), stronger effect = lower value",0.991 (inactive)
same,normalized growth,"S. cerevisiae deletion strains, locus YOR083W, strain WHI5, stronger effect = lower value",1.05 (inactive)
same,normalized growth,"S. cerevisiae deletion strains, locus YOR106W, strain vam3, stronger effect = lower value",1.05 (inactive)
same,normalized growth,"S. cerevisiae deletion strains, locus YOR136W, strain idh2, stronger effect = lower value",0.986 (inactive)
same,normalized growth,"S. cerevisiae deletion strains, locus YOR144C, strain elg1, stronger effect = lower value",0.979 (inactive)
same,normalized growth,"S. cerevisiae deletion strains, locus YOR184W, strain ser1, stronger effect = lower value",0.955 (inactive)
same,normalized growth,"S. cerevisiae deletion strains, locus YOR231W, strain MKK1, stronger effect = lower value",0.997 (inactive)
same,normalized growth,"S. cerevisiae deletion strains, locus YOR265W, strain rbl2, stronger effect = lower value",1.01 (inactive)
same,normalized growth,"S. cerevisiae deletion strains, locus YOR270C, strain vph1, stronger effect = lower value",1.07 (inactive)
same,normalized growth,"S. cerevisiae deletion strains, locus YOR290C, strain snf2, stronger effect = lower value",1.04 (inactive)
same,normalized growth,"S. cerevisiae deletion strains, locus YOR316C, strain cot1, stronger effect = lower value",0.975 (inactive)
same,normalized growth,"S. cerevisiae deletion strains, locus YPL051W, strain arl3, stronger effect = lower value",1.04 (inactive)
same,normalized growth,"S. cerevisiae deletion strains, locus YPL055C, strain LGE1, stronger effect = lower value",1.01 (inactive) and 1.17 [resistant] (active)
same,normalized growth,"S. cerevisiae deletion strains, locus YPL078C, strain atp4, stronger effect = lower value",1.06 (inactive)
same,normalized growth,"S. cerevisiae deletion strains, locus YPL106C, strain sse1, stronger effect = lower value",1.02 (inactive)
same,normalized growth,"S. cerevisiae deletion strains, locus YPL240C, strain hsp82, stronger effect = lower value",1.01 (inactive)
same,normalized growth,"S. cerevisiae deletion strains, locus YPL241C, strain CIN2, stronger effect = lower value",1 (inactive) and 1.01 (inactive)
same,normalized growth,"S. cerevisiae deletion strains, locus YPL256C, strain CLN2, stronger effect = lower value",0.981 (inactive)
same,normalized growth,"S. cerevisiae deletion strains, locus YPR119W, strain clb2, stronger effect = lower value",0.992 (inactive)
same,normalized growth,"S. cerevisiae deletion strains, locus YPR141C, strain kar3, stronger effect = lower value",0.96 (inactive)
same,normalized growth,"S. cerevisiae deletion strains, locus YPR163C, strain tif3, stronger effect = lower value",0.97 (inactive)
same,normalized growth,"S. cerevisiae deletion strains, locus YPR167C, strain met16, stronger effect = lower value",0.979 (inactive)
same,normalized growth,"S. cerevisiae deletion strains, strain wtn01, stronger effect = lower value",0.937 (inactive)
same,normalized growth,"S. cerevisiae strains, strain wild type, stronger effect = lower value",0.996 (inactive)
